Compound activity deposited in PubChem BioAssay by National Center for Advancing Translational Sciences (NCATS).
Most compounds without a hit are left out; they make up all but 5.4% or so of the library.
RORgamma inh = blocks mouse ROR gamma transcriptional activity | P51450 | Drosophila S2 Gal4-RORgamma UAS-luciferase reporter, 20 h | Potency, µM (doses to about 53.6 µM), without a hit: at the highest dose activity change, negative = inhibition, usual class: inhibitors | 310,000 compounds, 5.4% hits; also: potency is read from the fitted curve at half-maximal effect; % is scaled to controls: 0 for no effect and ±100 for the full control effect; nearly all actives have a fitted effect of over 60% in size
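Stable Schneider cell line, Gal4 DNA-binding domain fused to ROR gamma, UAS-luciferase. Cmpd 1 hr RT → CuSO4 700 uM final → 20 hr RT → luciferase reagent 10 min → luminescence.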
Six1-Eya2 blk = Six1/Eya2 interaction inhibition. Q15475+O00167. AID 651725. activity change, % (test concentration not listed). 360,000 compounds, 0.56% hits. AlphaScreen GST-Six1/His-Eya2 binding, biochemical; active compounds read low; in the data active = activity change below about -65%; inconclusive = mostly about -30% to -63%; also: % is scaled to controls: 0 for no effect and ±100 for the full control effect
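Six1/Eya2 binding was read as AlphaScreen signal after compounds were pinned into GST-Six1 plus His-tagged Eya2 (5X stock 250/500 nM) in pH 8.0 Tris/NaCl/TCEP buffer, beads added, then incubated 1 h, 37 C, dark.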
p53 reactivation = mutant p53 re-activation in reporter cells; H1299 p53-A138V BP100-luciferase reporter, luminescence, 24 h; Potency, µM (titrated, usually from 92.2 µM), for inactives: top-dose activity change, positive = activation, hits mostly activators; 320,000 compounds, 0.063% hits; also: potency is read from the fitted curve at half-maximal effect; % of control where 0% means no effect; nearly all actives have a fitted effect of over 45% in size
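p53-null H1299 cells stably carrying temperature-sensitive p53-A138V and a BP100-luciferase reporter were pinned with compounds (4-point, 1:5 series) and held 24 hrs at 37 deg C. Luminescence was read 10 min after detection reagent.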
VP16 counter = counter-screen for ROR gamma inhibitors: Gal4-VP16 reporter. Drosophila S2 Gal4-VP16 UAS-luciferase, luminescence, 20 h. 310,000 compounds, 3.5% hits. AID 2546. Potency, µM (series often up to 53.6 µM), for inactives: top-dose activity, negative = inhibition, most hits filed as inhibitors;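 also: Gal4-VP16 expression switched on by copper sulfate through the metallothionein promoter; potency is read from the fitted curve at half-maximal effect; % is scaled to controls: 0 for no effect and ±100 for the full control effect; nearly all actives have a fitted effect of over 50% in size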
CtBP-E1A inh = inhibitors of CtBP/E1A interaction; activity change, % (concentration not given with the values); 340,000 compounds, 0.49% hits; AlphaScreen GST-E1A/His-CtBP binding, 1536-well; active compounds read low; in the data active = activity change below about -65%; inconclusive = mostly about -30% to -63%; also: % is scaled to controls: 0 for no effect and ±100 for the full control effect
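Steps: dispense buffer (Tris pH 8.0, NaCl 300 mM, TCEP 1 mM, BSA, Tween 20); add 5X protein mix (GST-E1A, His-CtBP, 125 nM each); pin 23 nL compound; 2 h at 37 °C, dark; add 5X beads (50 ug/mL); 1 h; read.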
* hit, by the source's call; [ ] = remark or other dose. Unless noted, calls follow the shape of the dose curve; as a rule, active = well fitted curve in the direction sought with a large enough effect; inconclusive = small, poorly fitted or top-dose-only effect, or another doubt; inactive = no such curve, though single readings can be large; an effect the other way counts as inactive or inconclusive.

For O=C(O)[C@H](Cc1c[nH]c2ccccc12)N1C(=O)C2=CCCC=C2C1=O the results were RORgamma inh -8% and VP16 counter 4%.
For CCC(=O)OC1(C)C(=O)C=C2C=C(CCCNC(=O)OC(C)(C)C)OC=C2C1=O (stereo unspecified) the results were RORgamma inh -16% and VP16 counter 7%.
`O=C(CN1C(=O)c2ccccc2S1(=O)=O)c1ccc(F)c(F)c1` gave RORgamma inh 10µM*, Six1-Eya2 blk 10, p53 reactivation 9%, VP16 counter 11µM* and CtBP-E1A inh 3.
Cc1[nH]nc(SCC(=O)NC2CCCCC2)c1[N+](=O)[O-] was read as RORgamma inh 20%, Six1-Eya2 blk 1, p53 reactivation 10%, VP16 counter 3%[10 µM] and CtBP-E1A inh 0.
Screening COc1ccc(C=CC(C)=NNC(=O)c2ccncc2)cc1 returned Six1-Eya2 blk 23 and CtBP-E1A inh 0.
COCCNCC(=O)Nc1ccc(C)c(S(=O)(=O)N2CCCCC2)c1 was read as RORgamma inh 12%, Six1-Eya2 blk -2, p53 reactivation -1%, VP16 counter 0% and CtBP-E1A inh 2.
Cc1cccc(OCC(=O)Nc2ccncc2)c1 was read as Six1-Eya2 blk 0 and CtBP-E1A inh 10.
`O=C(O)CCSCC(=O)c1ccc2c(c1)OCCO2` gave RORgamma inh 2µM*, Six1-Eya2 blk 18, p53 reactivation -2%, VP16 counter 3.5µM* and CtBP-E1A inh -3.
CCCCn1c(O)c(N=NC(=O)c2ccncc2)c2cc(Br)ccc21 was read as RORgamma inh inconclusive, Six1-Eya2 blk -1, p53 reactivation -14%, VP16 counter -1% and CtBP-E1A inh 2.
O=C(NC1CCN(C(=S)NCCc2ccccc2)CC1)C1CC1 was read as RORgamma inh 10µM*, Six1-Eya2 blk -8, p53 reactivation 0% and VP16 counter inconclusive.
`COc1ccc(C(N)c2csc(Nc3nncc4ccccc34)n2)cc1` (stereo unspecified) gave Six1-Eya2 blk 2 and CtBP-E1A inh -2.
`Cc1cccc(NC(=S)NC(=O)/C=C/c2ccco2)n1` gave RORgamma inh 10µM*, Six1-Eya2 blk -19, p53 reactivation inconclusive, VP16 counter inconclusive and CtBP-E1A inh 1.
N/C(=N\OC(=O)c1ccc(Cl)cc1Cl)c1ccccc1 was read as RORgamma inh 5µM*, Six1-Eya2 blk 67, p53 reactivation inconclusive, VP16 counter inconclusive and CtBP-E1A inh 98.
For O=C(N/N=C/c1cn(-c2ccccc2)nc1-c1ccccc1)c1ccco1 the results were RORgamma inh 6.3µM*, Six1-Eya2 blk -3, p53 reactivation 2%, VP16 counter 10µM* and CtBP-E1A inh -6.
For Cc1n[nH]c(=O)c2c(NC(=O)CSc3nncs3)oc(C)c12 the results were Six1-Eya2 blk 0, p53 reactivation -1% and CtBP-E1A inh 0.
`COc1cccc(NC(=O)Cn2cnc3c(oc4nc5c(cc43)CCCC5)c2=O)c1` gave RORgamma inh -24%, Six1-Eya2 blk -5, p53 reactivation -1%, VP16 counter -14% and CtBP-E1A inh -6.
Screening COc1cccc(C(=O)Nc2nnc(-c3cccs3)o2)c1 returned RORgamma inh 0.63µM*, Six1-Eya2 blk -20, p53 reactivation inconclusive, VP16 counter 0.79µM* and CtBP-E1A inh -25.
CCc1ccc(/C=C2\SC(=S)N(CCCC(=O)Nc3cc(C)on3)C2=O)cc1 was read as Six1-Eya2 blk 8 and CtBP-E1A inh 1.
For CC(C)C[C@H](NC(=O)c1[nH]cnc1C(=O)N[C@@H](Cc1ccccc1)C(=O)OCc1ccccc1)C(=O)OCc1ccccc1 the results were RORgamma inh 11µM*, Six1-Eya2 blk -4, p53 reactivation 13%, VP16 counter 11µM* and CtBP-E1A inh -1.
For CCCn1c2ccc(/C(C)=N\O)cc2c2cc(/C(C)=N/O)ccc21 the results were RORgamma inh -30%, Six1-Eya2 blk -11, p53 reactivation -10%, VP16 counter -13% and CtBP-E1A inh -4.
For O=c1c(Cc2ccccc2)c(O)ccn1CCc1cnc[nH]1 the results were RORgamma inh 7%, Six1-Eya2 blk 1, p53 reactivation 15%, VP16 counter 0% and CtBP-E1A inh 0.
For Cc1cccnc1NC(=O)CNC(=O)c1cccs1 the results were Six1-Eya2 blk 9, p53 reactivation -2% and CtBP-E1A inh 6.
